The record followed here is the supplement of paper PMC10849652.

The full data set covers some 7,900 targets. This sample favours those with a hit. About 0.6% of all pairs of compound and target were hits. A number with no mark means an inactive call.

Sequence of UniProt P19784 (P19784 whole entry, looked up): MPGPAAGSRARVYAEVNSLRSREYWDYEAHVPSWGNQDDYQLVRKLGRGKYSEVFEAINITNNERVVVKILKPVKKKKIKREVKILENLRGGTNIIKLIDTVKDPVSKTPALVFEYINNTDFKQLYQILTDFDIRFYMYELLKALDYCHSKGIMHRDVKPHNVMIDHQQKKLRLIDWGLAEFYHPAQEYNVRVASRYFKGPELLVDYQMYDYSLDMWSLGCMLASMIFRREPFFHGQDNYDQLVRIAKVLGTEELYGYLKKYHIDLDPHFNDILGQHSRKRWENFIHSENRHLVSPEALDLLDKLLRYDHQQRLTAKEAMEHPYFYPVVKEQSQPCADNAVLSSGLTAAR
Sequence of UniProt O95628 (O95628 whole entry, looked up): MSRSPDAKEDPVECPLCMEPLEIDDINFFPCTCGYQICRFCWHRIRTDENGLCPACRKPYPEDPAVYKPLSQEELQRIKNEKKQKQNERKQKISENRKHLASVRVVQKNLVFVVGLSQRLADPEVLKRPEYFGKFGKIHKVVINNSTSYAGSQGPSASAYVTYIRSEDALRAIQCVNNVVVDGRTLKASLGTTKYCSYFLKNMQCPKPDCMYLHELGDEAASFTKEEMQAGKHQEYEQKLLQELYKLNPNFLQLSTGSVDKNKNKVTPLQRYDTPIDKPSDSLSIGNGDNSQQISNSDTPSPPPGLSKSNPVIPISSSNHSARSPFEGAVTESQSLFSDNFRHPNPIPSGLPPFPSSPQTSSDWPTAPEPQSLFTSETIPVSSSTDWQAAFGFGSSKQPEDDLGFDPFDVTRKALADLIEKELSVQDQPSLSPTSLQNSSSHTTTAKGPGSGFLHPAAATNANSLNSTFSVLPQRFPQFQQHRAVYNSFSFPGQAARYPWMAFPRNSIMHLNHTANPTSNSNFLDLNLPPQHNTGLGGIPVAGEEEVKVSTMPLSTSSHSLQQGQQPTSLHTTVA
Sequence of UniProt P51790 (P51790 whole entry, looked up): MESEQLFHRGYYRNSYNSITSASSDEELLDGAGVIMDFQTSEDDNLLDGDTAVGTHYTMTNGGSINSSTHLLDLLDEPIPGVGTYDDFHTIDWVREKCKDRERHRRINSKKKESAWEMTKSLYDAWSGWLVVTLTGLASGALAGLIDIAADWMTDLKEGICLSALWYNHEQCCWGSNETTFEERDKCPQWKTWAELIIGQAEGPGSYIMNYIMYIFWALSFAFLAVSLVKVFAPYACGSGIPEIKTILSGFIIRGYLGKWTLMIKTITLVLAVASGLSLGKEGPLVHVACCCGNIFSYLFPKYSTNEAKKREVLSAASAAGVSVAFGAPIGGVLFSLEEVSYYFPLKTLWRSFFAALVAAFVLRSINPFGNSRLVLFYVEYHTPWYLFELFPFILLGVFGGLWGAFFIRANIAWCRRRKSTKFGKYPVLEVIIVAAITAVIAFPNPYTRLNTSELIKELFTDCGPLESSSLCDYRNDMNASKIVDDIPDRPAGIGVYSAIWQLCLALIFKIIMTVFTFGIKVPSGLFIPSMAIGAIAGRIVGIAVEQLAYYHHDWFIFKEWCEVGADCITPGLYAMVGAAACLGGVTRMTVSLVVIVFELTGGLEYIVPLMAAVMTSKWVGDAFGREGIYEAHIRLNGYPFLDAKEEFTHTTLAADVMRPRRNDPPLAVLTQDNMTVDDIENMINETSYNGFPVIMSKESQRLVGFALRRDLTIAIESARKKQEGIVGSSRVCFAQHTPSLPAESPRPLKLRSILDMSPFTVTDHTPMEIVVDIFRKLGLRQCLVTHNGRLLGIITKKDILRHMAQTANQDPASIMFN
Sequence of UniProt Q8IWY9 (Q8IWY9 whole entry, looked up): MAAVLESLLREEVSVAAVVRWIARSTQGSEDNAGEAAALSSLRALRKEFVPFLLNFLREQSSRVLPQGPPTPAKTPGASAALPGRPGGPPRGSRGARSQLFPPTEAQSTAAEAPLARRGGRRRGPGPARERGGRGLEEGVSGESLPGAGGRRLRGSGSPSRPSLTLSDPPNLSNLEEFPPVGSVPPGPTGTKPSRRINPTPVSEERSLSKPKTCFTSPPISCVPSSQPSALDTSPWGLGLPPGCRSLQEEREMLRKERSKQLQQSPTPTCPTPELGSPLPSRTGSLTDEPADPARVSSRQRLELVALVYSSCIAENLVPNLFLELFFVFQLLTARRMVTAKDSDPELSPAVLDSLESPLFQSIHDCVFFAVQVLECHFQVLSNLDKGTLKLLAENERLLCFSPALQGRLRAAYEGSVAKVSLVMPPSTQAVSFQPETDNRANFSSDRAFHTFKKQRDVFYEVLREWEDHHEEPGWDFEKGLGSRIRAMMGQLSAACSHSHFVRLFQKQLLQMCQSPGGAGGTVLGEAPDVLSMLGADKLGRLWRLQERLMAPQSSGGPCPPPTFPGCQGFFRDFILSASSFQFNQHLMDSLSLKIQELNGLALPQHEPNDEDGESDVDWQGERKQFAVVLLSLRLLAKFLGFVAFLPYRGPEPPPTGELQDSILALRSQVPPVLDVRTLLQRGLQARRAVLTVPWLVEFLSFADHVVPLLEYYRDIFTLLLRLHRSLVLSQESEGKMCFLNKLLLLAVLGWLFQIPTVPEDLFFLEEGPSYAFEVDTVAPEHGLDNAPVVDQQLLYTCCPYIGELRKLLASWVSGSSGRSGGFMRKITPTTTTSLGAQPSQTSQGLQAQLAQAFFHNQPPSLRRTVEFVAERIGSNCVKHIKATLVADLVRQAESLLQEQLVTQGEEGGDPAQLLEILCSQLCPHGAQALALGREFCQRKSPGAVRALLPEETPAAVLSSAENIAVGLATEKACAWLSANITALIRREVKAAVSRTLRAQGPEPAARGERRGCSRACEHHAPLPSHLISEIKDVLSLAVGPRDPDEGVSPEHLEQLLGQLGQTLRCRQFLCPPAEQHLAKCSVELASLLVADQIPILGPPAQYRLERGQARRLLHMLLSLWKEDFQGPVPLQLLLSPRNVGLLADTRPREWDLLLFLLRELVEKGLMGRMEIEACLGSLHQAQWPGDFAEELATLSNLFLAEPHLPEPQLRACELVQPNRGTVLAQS
Sequence of UniProt Q9NZN8 (Q9NZN8 whole entry, looked up): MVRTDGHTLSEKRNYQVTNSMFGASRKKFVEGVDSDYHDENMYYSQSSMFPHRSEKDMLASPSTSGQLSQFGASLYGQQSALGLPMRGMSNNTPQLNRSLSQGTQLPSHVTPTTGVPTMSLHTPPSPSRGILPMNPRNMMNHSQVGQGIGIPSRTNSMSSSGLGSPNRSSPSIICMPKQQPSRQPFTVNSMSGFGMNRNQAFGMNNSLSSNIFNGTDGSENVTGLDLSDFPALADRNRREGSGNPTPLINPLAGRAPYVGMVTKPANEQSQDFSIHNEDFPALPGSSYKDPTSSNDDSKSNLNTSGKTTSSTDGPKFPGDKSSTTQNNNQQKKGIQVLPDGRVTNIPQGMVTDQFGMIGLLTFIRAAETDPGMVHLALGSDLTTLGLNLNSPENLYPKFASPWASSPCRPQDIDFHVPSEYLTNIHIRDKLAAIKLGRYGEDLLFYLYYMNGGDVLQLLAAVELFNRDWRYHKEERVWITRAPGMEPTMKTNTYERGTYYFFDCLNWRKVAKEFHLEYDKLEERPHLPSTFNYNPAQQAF
Sequence of UniProt P09497 (P09497 whole entry, looked up): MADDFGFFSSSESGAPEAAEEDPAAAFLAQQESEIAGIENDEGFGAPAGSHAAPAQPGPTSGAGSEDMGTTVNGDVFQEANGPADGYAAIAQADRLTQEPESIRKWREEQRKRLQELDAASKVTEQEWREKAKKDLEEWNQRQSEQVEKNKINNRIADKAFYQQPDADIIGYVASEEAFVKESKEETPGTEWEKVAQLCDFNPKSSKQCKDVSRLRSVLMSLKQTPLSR
Sequence of UniProt Q00535 (Q00535 whole entry, looked up): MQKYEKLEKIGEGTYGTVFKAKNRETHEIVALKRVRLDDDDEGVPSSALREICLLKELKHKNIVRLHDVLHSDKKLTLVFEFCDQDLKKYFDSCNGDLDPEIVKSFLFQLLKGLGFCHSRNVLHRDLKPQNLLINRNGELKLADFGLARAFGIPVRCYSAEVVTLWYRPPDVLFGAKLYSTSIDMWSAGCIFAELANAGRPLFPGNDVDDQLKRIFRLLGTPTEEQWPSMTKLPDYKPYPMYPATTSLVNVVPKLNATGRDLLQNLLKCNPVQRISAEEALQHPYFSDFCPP
Sequence of UniProt Q9NXV6 (Q9NXV6 whole entry, looked up): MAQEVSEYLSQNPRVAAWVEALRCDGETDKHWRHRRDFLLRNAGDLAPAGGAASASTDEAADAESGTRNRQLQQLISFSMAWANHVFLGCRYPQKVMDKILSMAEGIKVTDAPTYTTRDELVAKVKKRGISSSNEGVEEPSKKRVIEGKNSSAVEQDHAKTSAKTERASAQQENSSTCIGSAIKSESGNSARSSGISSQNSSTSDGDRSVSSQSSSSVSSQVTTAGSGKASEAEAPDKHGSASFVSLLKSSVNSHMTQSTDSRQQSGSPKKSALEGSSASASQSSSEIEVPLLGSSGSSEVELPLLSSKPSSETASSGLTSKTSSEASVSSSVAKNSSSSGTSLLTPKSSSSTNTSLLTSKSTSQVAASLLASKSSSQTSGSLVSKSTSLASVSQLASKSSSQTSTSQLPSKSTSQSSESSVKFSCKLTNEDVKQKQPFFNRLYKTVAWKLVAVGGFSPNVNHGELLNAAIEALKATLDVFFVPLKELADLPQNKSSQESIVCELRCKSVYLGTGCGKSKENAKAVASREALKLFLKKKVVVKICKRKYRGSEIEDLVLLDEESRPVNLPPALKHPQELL
Sequence of UniProt Q8N1A6 (Q8N1A6 whole entry, looked up): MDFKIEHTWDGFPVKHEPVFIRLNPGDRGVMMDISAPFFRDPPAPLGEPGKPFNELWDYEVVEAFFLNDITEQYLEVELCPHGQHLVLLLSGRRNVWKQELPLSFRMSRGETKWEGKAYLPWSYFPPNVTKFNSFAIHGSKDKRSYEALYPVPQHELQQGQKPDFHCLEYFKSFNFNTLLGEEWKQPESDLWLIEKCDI
Sequence of UniProt P10606 (P10606 whole entry, looked up): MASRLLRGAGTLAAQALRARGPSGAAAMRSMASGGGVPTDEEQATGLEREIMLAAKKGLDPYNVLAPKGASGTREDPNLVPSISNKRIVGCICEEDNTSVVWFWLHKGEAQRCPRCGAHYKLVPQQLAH

Compound in the first assay: CCCS(=O)(=O)Nc1ccc(F)c(C(=O)c2c[nH]c3ncc(-c4ccc(Cl)cc4)cc23)c1F [vemurafenib]
As to the kind of experiment: log2 fold change, soluble protein after heating vs DMSO (PISA); higher = thermal stabilisation; K562 cells, 10 uM, 30 min; active = over 0.2 and 3.5 SD of the protein, either way, in both replicates (recomputed). The essentials:
(§1)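 K562 cells at 2×10^6 cells/mL were exposed to 10 μM compound for 30 min, then aliquots were heated for 3 min across 48°C-58°C, pooled, and extracted in PBS containing 0.5% NP-40 at 4°C. The supernatant after 21,000xg for 90 min was taken as soluble protein and measured by TMTpro 16plex LC-MS/MS with channel sums equalised. Thermal stability is reported relative to control samples, with values from duplicates. Fold changes are given on a log2 scale.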
For the target CDCA2 (UniProt Q69YH5), the log2 fold change was -0.009.

Regarding COPS8 (UniProt Q99627), the log2 fold change is -0.003.

On to CASP9 (UniProt P55211), for which the log2 fold change was 0.107.

Regarding CNOT4 isoform 6 (UniProt O95628), the log2 fold change is -0.014.

For the target CNOT2 (UniProt Q9NZN8), the log2 fold change was -0.03.

CCAR2 isoform 2 (UniProt Q8N163): the log2 fold change is 0.042.

Regarding COX6B1 (UniProt P14854), the log2 fold change is 0.015.

With COPS3 (UniProt Q9UNS2), the log2 fold change was 0.004.

CDAN1 (UniProt Q8IWY9): the log2 fold change is -0.067.

Consider CRTC2 (UniProt Q53ET0), for which the log2 fold change is 0.039.

As to COASY isoform 2 (UniProt Q13057), the log2 fold change was 0.054.

In the case of CDC26 (UniProt Q8NHZ8), the log2 fold change is 0.534 (active).

CPSF1 (UniProt Q10570): the log2 fold change was -0.115.

As for CSNK2A2 (UniProt P19784), the log2 fold change is 0.

In the case of CLCN3 isoform 2 (UniProt P51790), the log2 fold change is 0.

For the target CAVIN1 (UniProt Q6NZI2), the log2 fold change was -0.068.

Consider CBX5 (UniProt P45973), for which the log2 fold change is 0.045.

In the case of CAMK2G isoform 6 (UniProt Q13555), the log2 fold change was -0.026.

With CNTN4 (UniProt Q8IWV2), the log2 fold change was -0.038.

As to CDK13 (UniProt Q14004), the log2 fold change was -0.056.

Turning to CDK9 isoform 2 (UniProt P50750), the log2 fold change was -0.052.

For the target CDKN2AIP (UniProt Q9NXV6), the log2 fold change is 0.043.

As for C1D (UniProt Q13901), the log2 fold change is -0.046.

Consider COX5B (UniProt P10606), for which the log2 fold change was 0.037.

In the case of CLTB (UniProt P09497), the log2 fold change was -0.009.

With CHD3 isoform 3 (UniProt Q12873), the log2 fold change is 0.113.

For the target CELF2 isoform 3 (UniProt O95319), the log2 fold change was 0.065.

With CSNK1D (UniProt P48730), the log2 fold change is 0.081.

For CDK5 (UniProt Q00535), the log2 fold change was 0.031.

With CASP2 (UniProt P42575), the log2 fold change was 0.026.

With CLINT1 isoform 3 (UniProt Q14677), the log2 fold change was -0.049.

With CAMKK2 (UniProt Q96RR4), the log2 fold change was 0.037.

For the target CDK11B (UniProt P21127), the log2 fold change was 0.029.

In the case of C4orf33 (UniProt Q8N1A6), the log2 fold change was -0.01.

Regarding CALCOCO2 isoform 4 (UniProt Q13137), the log2 fold change was 0.012.

Compound in another assay: CCCS(=O)(=O)Nc1ccc(F)c(C(=O)c2c[nH]c3ncc(Cl)cc23)c1F
The assay is described as above. In short, it runs like this:
as §1
Regarding CDCA2 (UniProt Q69YH5), the log2 fold change was -0.043.

Regarding COPS8 (UniProt Q99627), the log2 fold change is -0.031.

With CASP9 (UniProt P55211), the log2 fold change is 0.111.

CNOT4 isoform 6 (UniProt O95628): the log2 fold change was -0.007.

Turning to CNOT2 (UniProt Q9NZN8), the log2 fold change was 0.006.

For CCAR2 isoform 2 (UniProt Q8N163), the log2 fold change is 0.05.

Regarding COX6B1 (UniProt P14854), the log2 fold change is -0.005.

Turning to COPS3 (UniProt Q9UNS2), the log2 fold change was 0.011.

For CDAN1 (UniProt Q8IWY9), the log2 fold change was 0.077.

Take CRTC2 (UniProt Q53ET0): the log2 fold change is 0.031.

Turning to COASY isoform 2 (UniProt Q13057), the log2 fold change is 0.209.

On to CDC26 (UniProt Q8NHZ8), for which the log2 fold change was -0.048.

CPSF1 (UniProt Q10570): the log2 fold change is 0.014.

As to CSNK2A2 (UniProt P19784), the log2 fold change is 0.08.

Turning to CLCN3 isoform 2 (UniProt P51790), the log2 fold change is 0.03.

On to CAVIN1 (UniProt Q6NZI2), for which the log2 fold change is -0.047.

For the target CBX5 (UniProt P45973), the log2 fold change was 0.085.

Take CAMK2G isoform 6 (UniProt Q13555): the log2 fold change is 0.11.

In the case of CNTN4 (UniProt Q8IWV2), the log2 fold change is 0.058.

Regarding CDK13 (UniProt Q14004), the log2 fold change is -0.037.

Turning to CDK9 isoform 2 (UniProt P50750), the log2 fold change is 0.024.

For CDKN2AIP (UniProt Q9NXV6), the log2 fold change is -0.053.

For the target C1D (UniProt Q13901), the log2 fold change was -0.175.

As to COX5B (UniProt P10606), the log2 fold change is -0.044.

As to CLTB (UniProt P09497), the log2 fold change was -0.012.

As for CHD3 isoform 3 (UniProt Q12873), the log2 fold change was 0.138.

As to CELF2 isoform 3 (UniProt O95319), the log2 fold change is 0.005.

Take CSNK1D (UniProt P48730): the log2 fold change is -0.047.

For CDK5 (UniProt Q00535), the log2 fold change is 0.058.

CASP2 (UniProt P42575): the log2 fold change is 0.193.

Turning to CLINT1 isoform 3 (UniProt Q14677), the log2 fold change was -0.073.

As to CAMKK2 (UniProt Q96RR4), the log2 fold change was -0.043.

Consider CDK11B (UniProt P21127), for which the log2 fold change is -0.064.

For C4orf33 (UniProt Q8N1A6), the log2 fold change is -0.082.

As to CALCOCO2 isoform 4 (UniProt Q13137), the log2 fold change was -0.037.
